# Screening results: PubChem, National Center for Advancing Translational Sciences (NCATS)
# Methyltransferases = Primary Screen for Target Class Profiling of Small Molecule Inhibitors of Methyltransferases | calls only at 40 µM | purified enzyme, MTase-Glo SAH luminescence; stronger effect = lower value | actives 3.9% (n = 25,000); call rule not given here
#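 Each enzyme was reacted with SAM and its substrate, with compounds tested once at 40 uM; SAH formed was read by MTase-Glo luminescence.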
# Active calls of the source: *; i = inactive; + = active, no number; ! = not confirmed by another sample. The full list was thinned out, with hits kept by preference. % is scaled to controls: 0 for no effect and ±100 for the full control effect.
SMILES,Methyltransferases
COc1cccc(C(=O)Cn2nc3n(Cc4ccc(C)cc4)c(=O)c4ccccc4n3c2=O)c1,i
CC1(C)CCC(c2ccc(Cl)cc2)=C(CN2CCN(c3ccc(C(=O)NS(=O)(=O)c4ccc(N[C@H](CCN5CCOCC5)CSc5ccccc5)c(S(=O)(=O)C(F)(F)F)c4)cc3)CC2)C1,+
CCCCCCCC/C=C\CCCCCCCC(=O)NCCc1ccc(O)c(O)c1,i
C=C1C(=O)O[C@@H]2[C@H]3O[C@]3(C)CCC=C(C)CC[C@@H]12,i
Cn1c(=O)c2ccc(C(=O)NC3CCCCC3)cc2n2c(SCc3ccc(F)cc3)nnc12,i
CCOCCCNC(=O)N1Cc2c(sc3c2CCCC3)-n2cccc2C1c1ccc(C)cc1 (centres undefined),i
COCCN(C)Cc1ccc2nc3sc(C(=O)N(C)C4CCCCC4)cn3c2c1,+
O=C(NC1CCCC1)c1cc2cn(C3CC3)cc2s1,i
C=C1C(=O)O[C@@H]2/C=C(\C)CC/C=C(/C=O)[C@H](OC)[C@@H](OC(=O)C(C)C)[C@@H]12,i
O=c1[nH]c2ccc(S(=O)(=O)N(CCO)CCO)cc2[nH]1,i
O=C([C@H](O)c1ccccc1)N1CCc2onc(-c3cccc4ccccc34)c2C1,i
CN1C(=O)c2cc(C(=O)NCCSCc3ccco3)nn2CC1(C)C(=O)NCc1ccc(F)cc1 (centres undefined),i
COc1ccc(C(=O)N2CCN(c3cc(-c4cccs4)[nH]n3)CC2)cc1OC,i
C/C=C1\[C@H](O[C@@H]2O[C@H](CO)[C@@H](O)[C@H](O)[C@H]2O)OC=C(C(=O)OC)[C@H]1CC(=O)O,i
CNC(=O)c1cc(C)nc2onc(C3CCN(C(=O)NC4CCCC4)C3)c12 (centres undefined),i
Cc1ccccc1OCC(=O)Nc1cccn2nc(-c3cccnc3)nc12,i
CC(C)OCCCN1C(=O)c2nc3ccccc3n2CC1(C)C(=O)NC1CCCCCC1 (centres undefined),i
COc1cc(/C=C/C(=O)OC[C@H]2O[C@@H](OC3OC=C(C(=O)O)C4C(O)CC(C)(O)C34)[C@H](O)[C@@H](O)[C@@H]2O)cc(OC)c1O (some centres undefined),+
CCc1ccc(C2c3cccn3-c3sc4c(c3CN2C(=O)Nc2ccc(OC)cc2OC)CCCC4)cc1 (centres undefined),i
Cc1ccc(C)c(N2C(=O)c3cc4occc4n3CC2(C)C(=O)NC2CCC(C)CC2)c1 (centres undefined),i
COCC1CN(Cc2ccc(Br)s2)CC12CCNCC2 (centres undefined),i
O=C(c1ccc(Nc2nccc(-c3cc4ccccc4s3)n2)cc1)N1CCC(N2CCCC2)CC1,+
C=C(C)C(=O)O[C@H]1[C@H]2C(=C)C(=O)O[C@@H]2/C=C(\CO)CC/C=C(/C=O)[C@@H]1O,i
O=C(Nc1ccc(C(F)(F)F)cn1)N1CCN(c2ncccc2C(F)(F)F)CC1,+
CN1C(=O)c2cc(C(=O)NCCc3cccs3)nn2CC1(C)C(=O)NC1CCCC1 (centres undefined),i
SMILES,Methyltransferases
Cc1ccc(CNC(=O)CSc2nnc3n(Cc4ccc(C)cc4)c(=O)c4ccccc4n23)cc1,i
CCc1cccc(C)c1NC(=O)c1ncn2c1C(=O)N(C1CC1)C(C)(C(=O)NCc1ccc(F)cc1)C2 (centres undefined),i
COc1ccc(N(C(=O)Nc2c(C)cccc2C)c2cc(Nc3ccc(N4CCN(C)CC4)cc3)ncn2)c(OC)c1,+
COc1ccc(CNC(=O)CCc2nnc3n(CCCOC(C)C)c(=O)c4ccccc4n23)cc1,i
COc1ccc(CC(NC(C)=O)C(=O)O)cc1 (centres undefined),+
CN(Cc1cccs1)c1ncnc2ccc(-c3ccc4c(c3)OCO4)cc12,+
COc1ccccc1CNC(=O)Cn1ccc2cc(S(=O)(=O)N3CCCCC3)ccc21,i
COC(=O)c1ncn2c1C(=O)N(Cc1ccccc1C)C(C)(C(=O)NC1CCCCC1)C2 (centres undefined),i
CCn1c2ccccc2c2cc(Nc3ccnc(NCCCN4CCOCC4)n3)ccc21,+
O=C(CNC(=O)c1cccc(C(F)(F)F)c1)N[C@@H]1CCN(Cc2ccc(Cl)cc2)C1,i
CC1CCC(NC(=O)C2(C)Cc3ccccc3C(=O)N2CCc2ccccc2)CC1 (centres undefined),i
COc1ccc(OC)c(NC(=O)N2CCn3c(C)ccc3C2C(C)C)c1 (centres undefined),i
O=C(CCc1nnc2n(Cc3ccc(F)cc3)c(=O)c3ccccc3n12)NCCc1ccc(Cl)cc1,i
COC(=O)C1=CO[C@@H](O[C@@H]2O[C@H](CO)[C@@H](O)[C@H](O)[C@H]2O)[C@@H]2[C@@H](CO)[C@@H](O)C(O)[C@H]12 (some centres undefined),i
COc1nccc(N2CCC(CC(=O)N3CCN(C(C)=O)CC3)CC2)n1,i
CCCn1c(=O)c2ccc(C(=O)NC3CCCC3)cc2n2c(=O)n(CC(=O)NC(C)CC)nc12 (centres undefined),i
Fc1cccc(Nc2ncc(-c3cncnc3)c3c2OCC3)c1,i
CCC1Oc2ccc(NC(=O)CC(C)(C)C)cc2CN(Cc2ccccc2F)C1=O (centres undefined),i
C=C(C)C(=O)O[C@H]1C[C@@](C)(O)C(=O)CC(O)/C(C)=C\[C@H]2OC(=O)C(=C)[C@H]12 (some centres undefined),i
O=C(NCC1CN(C(=O)NC2CCCCC2)CC12CCCCC2)C1CC1 (centres undefined),i
N=C(N)c1ccc(OCCCCCOc2ccc(C(=N)N)cc2)cc1 (tested in a mixture with another compound),+
CC1CCCCC1NC(=O)C1(C)Cn2c(cc3sccc32)C(=O)N1Cc1cccc(Cl)c1 (centres undefined),i
CCCNC(=O)NCCc1ncc(C)n1CC1CC1,i
Cc1cnc(CCNC(=O)c2ccc(C#N)cc2)n1C1CC1,i
COc1ccc(-c2nnc3n(Cc4ccccc4)c(=O)c4ccccc4n23)cc1,i
SMILES,Methyltransferases
CCOC(=O)c1cc2n(n1)CC(C)(C(=O)NC1CCC(C)CC1)N(c1ccc(C)c(F)c1)C2=O (centres undefined),i
CCC(CC)C(c1ccc(Nc2nc3ccccc3s2)cc1)n1cncn1 (centres undefined),+
N#Cc1cc(-c2ccnc(Nc3ccc(N4CCOCC4)cc3)n2)ccc1OC1CCOCC1,i
CCCCNC(=O)c1ccc2c(=O)nc3c(-c4ccc(OC)cc4)n[nH]n3c2c1,i
CC(C)(C)Sc1c(CC(C)(C)C(=O)O)n(Cc2ccc(Cl)cc2)c2ccc(OCc3ccc4ccccc4n3)cc12,+
CC1(C(=O)NC2CCCCCC2)Cn2c(ccc2-c2ccco2)C(=O)N1C1CCCCC1 (centres undefined),i
Cc1cc(-c2cc(OC(=O)c3ccccc3)ccc2Cl)cc2nnc(Nc3ccc(OCCN4CCCC4)cc3)nc12,i
CNC(=O)c1cc(Oc2ccc3nc(N[C@@H]4CCCC[C@H]4O)sc3c2)ccn1,i
CC(=O)OC/C(=C/C(=O)O)CC[C@@H]1C(C)=CC(=O)[C@@H]2C(C)(C)CCC[C@@]12C,+
